Our source for the growth values is PubChem BioAssay (NCI).

Some test systems named below: SR leukemia; RPMI-8226 leukemia; OVCAR-8 ovarian; OVCAR-5 ovarian; OVCAR-4 ovarian; SK-OV-3 ovarian; IGROV1 ovarian; HS 578T breast; NCI/ADR-RES ovarian; OVCAR-3 ovarian.
What all share (experiment): NCI-60 one-dose screen, 48 h (100 = growth as untreated, 0 = no growth, -100 = all killed)
Holding throughout (settings): 10 µM unless noted

Where “and” joins values, the source holds several entries; their conditions need not be identical. Equal values may be shown once. About 83,000 compounds went through this panel and 20% of them were active in at least one assay; those are over-represented in the sample as a whole.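 Cells were grown in 96-well plates and exposed to the test compound at a single concentration for 48 hours; results are reported as percent growth, with values below 10 considered active.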 Values without a mark were called inactive. Calls of active or inactive are those of the source.

For the molecule `C[N+](C)=c1ccc2nc3c(cc(NCCCNc4cc5oc6cc(=[N+](C)C)ccc-6nc5c5ccccc45)c4ccccc43)oc-2c1`, the growth in the test with SR leukemia was 6.05% (active); with RPMI-8226 leukemia, 2.21% (active); in the test with OVCAR-8 ovarian it was -5.6% (active); with OVCAR-5 ovarian it was 68.5%; in the test on OVCAR-4 ovarian, -100% (active); in the test on SK-OV-3 ovarian, 90.1%. The growth with IGROV1 ovarian is 19.1%; in the test on HS 578T breast it was 87.4%; with NCI/ADR-RES ovarian, 6.53% (active).
For `CN=C(N)N/N=C(\C)c1ccc2c(c1)Cc1cc(/C(C)=N/NC(N)=NC)ccc1-2`, the growth with SR leukemia was -23.3% (active); in the test with RPMI-8226 leukemia, -1.58% (active); in the test with OVCAR-8 ovarian, -53.5% (active); in the test on OVCAR-5 ovarian it was -44.4% (active); in the test on OVCAR-4 ovarian, -69.1% (active); with SK-OV-3 ovarian, -80.8% (active). In addition, the growth in the test with IGROV1 ovarian was 26.5%; in the test with OVCAR-3 ovarian, -59.6% (active); with HS 578T breast it was -8.27% (active); with NCI/ADR-RES ovarian it was 64.8%.
As to `CCC(c1cccc(O)c1)C(CC)c1cccc(O)c1` (stereo not given), the growth in the test with SR leukemia was 16.5%; with RPMI-8226 leukemia it was 31.6%; in the test with OVCAR-8 ovarian it was 85.6%; in the test on OVCAR-5 ovarian, 96.3%; with OVCAR-4 ovarian, 67.6%; in the test on SK-OV-3 ovarian it was 76.5%. Also, the results for the growth in the test with IGROV1 ovarian, in the test on HS 578T breast and in the test on NCI/ADR-RES ovarian were 72.4%, 54.2% and 72.1%, respectively.
In the case of `O=C(Nc1ccccc1)Oc1c(Cl)c(Cl)c(Cl)c(Cl)c1Cl`, the growth with SR leukemia is 98.2% and 99.2%; in the test on RPMI-8226 leukemia, 95.2%; in the test on OVCAR-8 ovarian, 105% and 98%; with OVCAR-5 ovarian, 95.3% and 87.5%; with OVCAR-4 ovarian it was 111% and 91.9%; in the test with SK-OV-3 ovarian, 102% and 90.5%. Further, the growth in the test with IGROV1 ovarian is 95.2% and 96.3%; in the test on OVCAR-3 ovarian, 96.9% and 104%; in the test on HS 578T breast it was 91.6%; with NCI/ADR-RES ovarian, 103% and 96.6%.
Turning to `CCC(=O)Sc1ccccc1C(=O)Nc1ccc(Cl)cc1`, the growth was 26.3% with SR leukemia; 35% with RPMI-8226 leukemia; 78.8% in the test with OVCAR-8 ovarian; 110% in the test on OVCAR-5 ovarian; 44.5% with OVCAR-4 ovarian; 87.3% in the test with SK-OV-3 ovarian. The growth is 71.2% in the test with IGROV1 ovarian, 54.5% with HS 578T breast and 52.6% in the test on NCI/ADR-RES ovarian.
`O=[N+]([O-])c1ccc(N=Nc2ccc(O)cc2O)cc1`: the growth was 16.6% with SR leukemia; 43% in the test on RPMI-8226 leukemia; 61.9% in the test with OVCAR-8 ovarian; 107% in the test on OVCAR-5 ovarian; 48.4% in the test with OVCAR-4 ovarian; 87% in the test on SK-OV-3 ovarian. In addition, the growth with IGROV1 ovarian was 76.5%; in the test with OVCAR-3 ovarian, 54.8%; in the test on HS 578T breast, 51.8%; with NCI/ADR-RES ovarian, 52.6%.
For the molecule `O=C(CC1(O)C(=O)Nc2c(Cl)ccc(Cl)c21)c1ccc(Cl)cc1Cl` (stereo not given), the growth in the test with SR leukemia is 86.9%; in the test with RPMI-8226 leukemia it was 99.9%; in the test with OVCAR-8 ovarian, 107%; with OVCAR-5 ovarian, 110%; with OVCAR-4 ovarian it was 87.9%; with SK-OV-3 ovarian it was 84.9%. The growth with IGROV1 ovarian was 97.6%; with HS 578T breast, 94%; with NCI/ADR-RES ovarian, 106%.
`CC(=Nc1ccc(N(C)C)cc1)c1ccccc1`: the growth with SR leukemia was 32.6%; in the test on RPMI-8226 leukemia, 7.42% (active); in the test on OVCAR-8 ovarian, 25.7%; with OVCAR-5 ovarian it was 106%; in the test on OVCAR-4 ovarian, 69.9%; with SK-OV-3 ovarian, 73%. For the same molecule, the growth is 58.8% in the test on IGROV1 ovarian, 74.2% in the test with HS 578T breast and 74.7% in the test on NCI/ADR-RES ovarian.
Regarding `N#CSCC(=O)c1ccc(Cl)cc1`, the growth with SR leukemia is 69.9%; with RPMI-8226 leukemia, 45.6%; in the test with OVCAR-8 ovarian, 63.7%; with OVCAR-5 ovarian, 22.5%; in the test with OVCAR-4 ovarian, 63.5%; with SK-OV-3 ovarian it was 66.7%. For the same molecule, the figures for the growth in the test on OVCAR-3 ovarian, in the test on HS 578T breast and with NCI/ADR-RES ovarian were -25.3% (active), 70.5% and -16.4% (active), respectively.
On to `Cc1ccnc2c1ccc1c(C)ccnc12`, for which the growth in the test on SR leukemia is 4.34% (active); in the test on RPMI-8226 leukemia it was 17.4%; in the test on OVCAR-8 ovarian, 12.1%; in the test on OVCAR-5 ovarian, 48.8%; with SK-OV-3 ovarian, 3.59% (active); in the test on IGROV1 ovarian it was 23.8%. Besides, the growth in the test on OVCAR-3 ovarian is 24.9%; with HS 578T breast, 52.6%; in the test with NCI/ADR-RES ovarian it was 1.41% (active).
For `O=C(Nc1ccc(F)cc1)ON=C1CCCCC1`, the growth with SR leukemia is 84.9% [100 µM]; with RPMI-8226 leukemia it was 93.9% [100 µM]; in the test with OVCAR-8 ovarian, 106% [100 µM]; in the test on OVCAR-5 ovarian, 97.9% [100 µM]; in the test with SK-OV-3 ovarian, 129% [100 µM]; in the test with IGROV1 ovarian, 102% [100 µM]. In addition, the values for the growth with OVCAR-3 ovarian, with HS 578T breast and with NCI/ADR-RES ovarian were 108% [100 µM], 99% [100 µM] and 105% [100 µM], respectively.
As for `Cn1c2ccccc2c2nnc(N/N=C/c3ccccn3)nc21`, the growth is 8.61% (active) in the test with SR leukemia; -14.2% (active) with RPMI-8226 leukemia; 23.9% with OVCAR-8 ovarian; 40.6% with OVCAR-5 ovarian; 24.4% in the test with OVCAR-4 ovarian; -11.1% (active) in the test with SK-OV-3 ovarian. The growth was 4.97% (active) with IGROV1 ovarian, 53.7% in the test with HS 578T breast and 6.51% (active) in the test on NCI/ADR-RES ovarian.
`N#CSCc1ccc(Cl)c(CSC#N)c1`: the growth is 8.52% (active) in the test on SR leukemia; 23.9% in the test on RPMI-8226 leukemia; 61.9% with OVCAR-8 ovarian; 68.7% in the test with OVCAR-5 ovarian; 48.7% in the test with OVCAR-4 ovarian; 90.1% in the test on SK-OV-3 ovarian. The growth in the test on IGROV1 ovarian is 59.4%; in the test with HS 578T breast, 49%; in the test on NCI/ADR-RES ovarian, 45.5%.
